Reference: PubChem BioAssay (NCI)
Compounds without any hit were thinned out: in the full panel of roughly 83,000, 20% have a hit.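 Results are percent growth after 48 hours of single-concentration exposure. 100 means growth as in untreated cells, lower positive values show inhibition; negative values down to -100 show cell death.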 Activity calls are given as the source filed them. The calls were made as follows: active = growth percent below 10; inactive = the rest.

Tests used:
Assay in all cases: NCI-60 one-dose screen, 48 h (100 = growth as untreated, 0 = no growth, -100 = all killed)
Settings in all cases: 10 µM unless noted
[1] = tested on: NCI-H23 lung
[2] = tested on: NCI-H226 lung
[3] = tested on: NCI-H322M lung
[4] = tested on: HOP-62 NSCLC
[5] = tested on: NCI-H460 lung
[6] = tested on: HOP-92 NSCLC
[7] = tested on: NCI-H522 lung
[8] = tested on: A549/ATCC NSCLC
[9] = tested on: 786-0 renal
[10] = tested on: COLO 205 colon
[11] = tested on: DU-145 prostate
[12] = tested on: K-562 leukemia
[13] = tested on: MALME-3M melanoma
[14] = tested on: MDA-MB-231 breast
[15] = tested on: RXF 393 renal
[16] = tested on: SF-268 CNS
[17] = tested on: SF-295 CNS
[18] = tested on: SF-539 CNS
[19] = tested on: UACC-257 melanoma
[20] = tested on: M14 melanoma

Measured: growth

CC(C)=CCC[C@](C)(O)[C@H]1CC[C@]2(C)[C@@H]1CC[C@@H]1[C@@]3(C)Cc4nccnc4C(C)(C)[C@@H]3CC[C@]12C
inactive: [1] 66.9% | [2] 74.6% | [3] 100% | [4] 94.6% | [5] 73.6% | [6] 93.2% | [7] 62.8% | [8] 46.3% | [9] 78.6% | [10] 76.3% | [11] 70.9% | [12] 63.2% | [13] 66.4% | [14] 74.4% | [15] 94.3% | [16] 86.5% | [17] 95.2% | [18] 76.3% | [19] 75.7% | [20] 71.4%

Cc1ccccc1NC(=O)c1sc2nc(C)c(C(=O)/C=C/c3ccccc3)cc2c1N
active: [4] 9.21% | [5] 0.299% | [9] -16.9% | [14] 3.85% | [15] -26.7% | [18] -34.4% | [20] 4.85%
inactive: [1] 43.3% | [2] 26.2% | [3] 55.5% | [6] 37% | [7] 17.9% | [8] 14.3% | [10] 64.1% | [11] 10.5% | [12] 13% | [13] 59.7% | [16] 11.8% | [17] 14% | [19] 68.5%

COc1ccc(CC(C#N)c2cc3ccccc3[nH]2)cc1 (stereo not given)
inactive: [1] 87.1% | [2] 90.6% | [3] 92.9% | [4] 89% | [5] 97.2% | [6] 49.7% | [7] 84.3% | [8] 86.3% | [9] 94.7% | [10] 99.8% | [11] 101% | [12] 80.5% | [13] 89.3% | [14] 82.3% | [15] 94.1% | [16] 90.7% | [17] 94.1% | [18] 97.5% | [19] 94.3% | [20] 84.2%

C#Cc1ccc(NC(=O)c2ccc(/C=C/C(=O)c3nccn3C)cc2)cc1
active: [1] -56% | [2] -35.3% | [3] -95.4% | [4] -47% | [5] -56.4% | [6] -25.4% | [7] -26.7% | [8] -0.388% | [9] -79.1% | [10] -53.7% | [11] -86.8% | [12] 1.98% | [13] -38.4% | [14] -55.7% | [15] -86.3% | [16] -28.9% | [17] -91.2% | [18] -96.7% | [19] -19.6% | [20] -69.8%

CC12CCC3c4ccccc4CCC3(CO1)C2 (stereo not given)
inactive: [1] 98.3% | [2] 95.8% | [3] 94.7% | [4] 95.5% | [5] 105% | [6] 105% | [7] 94.6% | [8] 106% | [9] 118% | [10] 101% | [11] 121% | [12] 99.9% | [13] 95.1% | [14] 124% | [15] 93.4% | [16] 107% | [17] 77.2% | [18] 104% | [19] 110% | [20] 128%

Cc1ccc(Sc2oc(-c3ccc(C)cc3)nc2[P+](c2ccccc2)(c2ccccc2)c2ccccc2)cc1
active: [1] -17.2% | [4] 9.94% | [5] -39.6% | [6] -9.3% | [7] -38.5% | [8] 7.74% | [9] 3.99% | [10] -41.5% | [12] 4.98% | [13] -41.1% | [14] -12.5% | [15] -18.8% | [17] 9.9% | [18] -5.1% | [19] 0.818% | [20] 7.37%
inactive: [2] 15.7% | [3] 10.3% | [11] 11.6% | [16] 10.9%

CC1=C(C(=O)OC(C)C)C(c2ccc3c(c2)OCO3)NC(=S)N1 (stereo not given)
inactive: [1] 99.2% | [2] 84.1% | [3] 108% | [4] 119% | [5] 110% | [6] 96.6% | [7] 86.4% | [8] 104% | [9] 104% | [10] 123% | [11] 109% | [12] 107% | [13] 95.9% | [14] 101% | [15] 106% | [16] 103% | [17] 95.8% | [18] 98.9% | [19] 100% | [20] 99%
